Bioassay records as filed in PubChem.
The list is not random: actives were taken first. Their share in the collection is about 4%.
KKLEB tox – cytotoxicity in KKLEB CF airway cells, primary screen, cytotoxicity control for CF NF-kB inhibitor project, cell-based, uHTS, fluorescence assay plates; AID 602141, 2011; 0.36% of 360,000 active; activity change (cytotoxicity), % at 5 µM; KKLEB CF airway cells viability, ATPlite luminescence, overnight; stronger effect = lower value; cells stimulated with P. aeruginosa culture filtrate;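 active = corrected activity change at or below -50% at 5 µM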
CF NFkB block – inhibitors of PAF-induced NF-kB signaling, primary screen, cell-based, GFP fluorescence, uHTS; inhibition, % at 5 µM; 0.86% of 360,000 active; KKLEB NF-kB-GFP reporter, GFP fluorescence overnight;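 active = at least 50% inhibition at 5 µM, scaled per plate between neutral and stimulator controls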;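 note: PAF is a Pseudomonas aeruginosa culture filtrate used as stimulus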
TROY NFkB inh – inhibitors of TROY-driven NF-kB signaling, primary screen, Q293 LMP1-TROYcd cells, NF-kB luciferase, uHTS; Q293 LMP1-TROYcd NF-kB luciferase reporter, 4 h; inhibition, % at 10 µM; 0.98% of 360,000 active;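 active = compounds whose plate-normalised and pattern-corrected inhibition of the luciferase reporter signal at the single screening dose is 50% or more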
HIF-2a block – HIF-2a reporter inhibitors, primary screen, luminescence, 786-0 RCC cells; 786-0 RCC cells HIF-2a reporter, luciferase luminescence, overnight; inhibition, % at 18.8 µM; 0.72% of 360,000 active; AID 624352, 2012;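 active = inhibition of the luminescence signal of 40% or more relative to plate controls, in a single-dose primary screen at 18.75 µM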
TWEAK Fn14 block – inhibitors of TWEAK-Fn14 signaling, primary screen, luciferase reporter cells, uHTS. inhibition, % at 10 µM. 2% of 360,000 active. AID 1159606, 2016. TWEAK-stimulated Fn14 reporter cells, luciferase luminescence, 8 h; in the data active = inhibition above about 50%
Peg3 promoter – Peg3 promoter-driven luciferase inhibitors, primary screen, cell-based, HeLa, luciferase luminescence; AID 588405, 2011; 1.7% of 360,000 active; inhibition, % at 20 µM; HeLa PEG-Prom luciferase reporter, overnight;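 active = inhibition of at least 50% at 20 µM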
Each line names hits and unclear results; the compound was inactive in the other large screens; ! = a repeat was not active.

Fc1ccc(N2CCN(c3ncnc4c3nnn4Cc3ccccc3Cl)CC2)cc1	TWEAK Fn14 block 65
Cc1ccc(/C=N/NC(=O)COc2ccc(Cl)c(C)c2)o1	none
Cn1c2ccc(F)cc2c2nnc(SCC(=O)Nc3cccc(O)c3)nc21	none
COc1cc(/C=N/NC(N)=S)ccc1OC(=O)c1ccc(C)cc1	none
NC(=O)C1CCN(c2ccc3c(c2)S(=O)(=O)c2ccccc2C3=O)CC1	TROY NFkB inh 63
O=C(Oc1ccc(N(C(=O)c2ccncc2)S(=O)(=O)c2ccc(F)cc2)cc1)c1ccncc1	none
COc1ccc(CN(C)C[C@H]2OCCCC[C@@H](C)Oc3ccc(NC(=O)c4ccccc4)cc3C(=O)N([C@H](C)CO)C[C@@H]2C)cc1	none
CN(CCc1ccccc1)C(C(=O)Nc1ccc2c(c1)OCCO2)c1ccnc2ccccc12 (stereo not drawn)	none
CCOC(=O)N1CCC(=NNC(=O)COc2ccc(OC)cc2)CC1	TWEAK Fn14 block 95.9
CCN1CCN(c2ncnc3c2cnn3-c2ccccc2)CC1	none
c1cnc2c(-c3cccc4nccn34)cccc2c1	none
O=C(c1ccoc1)N1CCN(c2cc(-c3ccco3)nc3cc(-c4ccccc4)nn23)CC1	Peg3 promoter 74
COc1ccc(CCNC(=O)c2ccc(OCc3c(C)noc3C)c(OC)c2)cc1	none
N#CC(C#N)=NNc1ccc2cn[nH]c2c1	CF NFkB block 79, TROY NFkB inh 62, TWEAK Fn14 block 92
CCOC(=O)c1oc2ccccc2c1COC(=O)CNC(=O)c1ccco1	none
O=C(COc1cccc(F)c1)NNC(=O)Cc1ccc(Br)cc1	none
CCOc1ccc2c(c1)C(=NNC(=O)c1ccncc1)c1cc(OCC)ccc1-2	Peg3 promoter 55
O=C(NC(NC(=S)Nc1cccc(C(=O)O)c1)C(Cl)(Cl)Cl)OCc1ccccc1 (stereo not drawn)	none
Cc1sc2nc3c4ccccc4c(NCc4ccco4)nn3c(=O)c2c1C	TWEAK Fn14 block 64
O=C(CCc1ccccc1)OCCN1CCOCC1	none
CCOC(=O)C1=C(CSc2nc3ccccc3s2)NC(=O)NC1c1ccc(OC)cc1 (stereo not drawn)	Peg3 promoter 63.5
O=C(CSC1=NS(=O)(=O)c2ccccc2N1)Nc1ccccc1F	none
Cc1nc(C(F)(F)F)ccc1C(=O)N1CCC1(C)C(=O)NS(=O)(=O)c1cccc(F)c1 (stereo not drawn)	none
Cc1nnc(NC(=O)C2CCCN2C(=O)Nc2ccccc2)s1 (stereo not drawn)	none
COC(=O)[C@@]12C[C@@H](CC(=O)NCC34CC5CC(CC(C5)C3)C4)C(=O)N(Cc3cccc4ccccc34)C1=CCC(C)(C)C2	none (no result: KKLEB tox, CF NFkB block, TROY NFkB inh, TWEAK Fn14 block, Peg3 promoter)
CCc1ccc(NC(=O)c2ccc(NC(=O)C3CCCO3)cc2)cc1 (stereo not drawn)	none
Cc1ccc(CNC(=O)COC(=O)c2cc(C)oc2C)cc1	none
Cc1onc(-c2ccccc2Cl)c1C(=O)Nc1nc2c(s1)CCCC2	TROY NFkB inh 51.6
Cc1sc2nc(SCC(=O)Nc3ccc(Cl)c(C(=O)O)c3)[nH]c(=O)c2c1C	TWEAK Fn14 block 52
COc1ccc(C(=O)C(CN2CCCC2)c2ccccc2)cc1 (stereo not drawn)	KKLEB tox -57.8, CF NFkB block 53.9, Peg3 promoter 104.4
Cc1cc(Br)cn2c(Cc3ccccc3)c(-c3ccco3)nc12	TWEAK Fn14 block 84.6
NC1=NN=C(c2ccc3c(c2)OCCO3)CS1	TWEAK Fn14 block 58
O=S(=O)(CCN1CCCCC1)CCS(=O)(=O)CCN1CCCCC1	TROY NFkB inh 61
CCOc1ccc2c(c1)-c1c(ssc1=S)C(C)(C)N2C(=O)c1ccco1	CF NFkB block 53
CN(C(=O)c1ccc(NC(=O)Cc2cccc(NC(=O)C3CCCN(C(=O)C4CC4)C3)c2)cc1)C1CC1 (stereo not drawn)	none
COc1ccc(C(=O)Nn2c(SCC(=O)c3ccc(Cl)cc3)nc3ccccc3c2=O)cc1	TROY NFkB inh 79, TWEAK Fn14 block 91
C=C(C)[C@@H]1CC[C@]2(C(=O)O)CC[C@]3(C)C(CCC4[C@@]5(C)CC[C@H](O)C(C)(C)C5CC[C@]43C)C12 (stereo partly drawn)	KKLEB tox -75.9, CF NFkB block 79.3, Peg3 promoter 89.5
Cc1ccc(S(=O)(=O)/N=C2\C=C(Nc3cccc(C(=O)O)c3)C(=O)c3ccccc32)cc1	CF NFkB block 98, TWEAK Fn14 block 94
CC(=O)Nc1c(Br)cc2c(c1Br)Cc1cc([N+](=O)[O-])ccc1-2	none
CC1=NN(c2ccc(Cl)cc2)C(=O)C1C(c1cccc(O)c1)c1c(C)[nH]n(-c2ccc(Cl)cc2)c1=O (stereo not drawn)	TWEAK Fn14 block 50.0
Oc1ccc(N=Nc2cccc(Cl)c2)cc1C=Nc1ccc(N2CCOCC2)cc1	CF NFkB block 68
COc1ccc(NC(=O)N(Cc2cc3cc(C)ccc3[nH]c2=O)CC2CCCO2)cc1 (stereo not drawn)	none
CC(=O)/C=C(/C)NC(Cc1c[nH]c2ccccc12)C(=O)O (stereo not drawn)	TROY NFkB inh 51!
O=C(Nc1nc(-c2cccs2)cs1)c1ccc([N+](=O)[O-])o1	CF NFkB block 75.5
CCOC(=O)Cn1c(COc2ccccc2OC)[n+](C)c2ccccc21	none
Cc1ccc(OCC(=O)Oc2ccc(C)c(C)c2)cc1	none
CCc1cc2c(cc3c(=O)n(CC(=O)NCCCN4CCCCCC4)nc(CC)n32)s1	none
CC1=NN(c2nc(-c3ccccc3)cs2)C(=O)C1	TROY NFkB inh 55, TWEAK Fn14 block 66
CC(C)(C)C(=O)NC(NC(=O)C(C)(C)C)c1ccc([N+](=O)[O-])cc1	none
O=C(Nc1ccc(Br)cc1)c1ccc(F)c(S(=O)(=O)N2CCN(c3ccccn3)CC2)c1	TWEAK Fn14 block 53
CC(C)c1ccc(NC(=O)COC(=O)C2CC3C=CC2C3)cc1 (stereo not drawn)	none
Cn1cccc1/C=N/NC(=O)c1sc2ccccc2c1Cl	TWEAK Fn14 block 51 (no result: TROY NFkB inh)
Cc1csc(NC(=O)c2ccc(OCC3CCCO3)cc2)n1 (stereo not drawn)	TWEAK Fn14 block 68.6
C/C(=N\Nc1cccc2cccnc12)c1ccccn1	TWEAK Fn14 block 70
CCc1cccc2c1Sc1ccccc1CC2N1CCNCC1 (stereo not drawn)	Peg3 promoter 111.3
CC(Sc1ncnc2c1cnn2-c1ccccc1)C(=O)NCC1CCCO1 (stereo not drawn)	none
COc1cc2cnc(CCO[C@H]3CCCCO3)cc2cc1OC	TROY NFkB inh 52
Cc1cccc(NC(=O)c2ccc3c(c2)OCCO3)c1	none
